Data taken from PubChem BioAssay AID1347420 (Sanford-Burnham Center for Chemical Genomics, 2020).
The campaign covered roughly 1,300 compounds. About 980 (75%) were called active. About 4% were inconclusive and are not listed. The list shows a part of the results.

Biological target: Sulfhydryl oxidase 1 (Homo sapiens) (UniProt O00391)
Assay: inhibition of human sulfhydryl oxidase QSOX1 – biochemical, HyperBlu H2O2 luminescence, HTS, primary screen (AID 1347420); further: values above 100% were filed as inconclusive
Conditions: recombinant QSOX1, HyperBlu H2O2 luminescence; at 12.5 µM; active compounds read high; active = any value above zero

Sequence of Sulfhydryl oxidase 1 (Homo sapiens) (O00391 whole entry, looked up): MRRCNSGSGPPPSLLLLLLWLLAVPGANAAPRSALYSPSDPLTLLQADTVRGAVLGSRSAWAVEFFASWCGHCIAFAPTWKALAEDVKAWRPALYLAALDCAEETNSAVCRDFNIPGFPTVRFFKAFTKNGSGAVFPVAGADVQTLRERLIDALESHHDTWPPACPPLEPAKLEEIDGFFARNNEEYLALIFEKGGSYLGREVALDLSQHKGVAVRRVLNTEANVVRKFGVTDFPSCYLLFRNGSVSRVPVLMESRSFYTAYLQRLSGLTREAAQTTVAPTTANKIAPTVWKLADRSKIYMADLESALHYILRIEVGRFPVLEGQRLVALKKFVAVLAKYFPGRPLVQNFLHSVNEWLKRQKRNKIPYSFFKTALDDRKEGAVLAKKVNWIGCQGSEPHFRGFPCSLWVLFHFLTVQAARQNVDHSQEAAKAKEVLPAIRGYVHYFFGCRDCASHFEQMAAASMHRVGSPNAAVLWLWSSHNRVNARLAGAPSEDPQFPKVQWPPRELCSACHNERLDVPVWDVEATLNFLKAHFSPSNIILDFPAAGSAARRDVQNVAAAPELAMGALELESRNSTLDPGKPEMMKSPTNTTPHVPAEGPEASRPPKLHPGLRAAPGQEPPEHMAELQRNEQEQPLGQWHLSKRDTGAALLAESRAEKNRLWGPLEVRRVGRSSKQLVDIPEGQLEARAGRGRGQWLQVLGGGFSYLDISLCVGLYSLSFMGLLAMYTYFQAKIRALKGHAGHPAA

Structure (SMILES) | inhibition
Cc1nc2c(OCc3ccccc3)cccn2c1CC#N | 11.8% (active)
Brc1c(Br)c(Br)c2n[nH]nc2c1Br | 29.4% (active)
Cn1c(=O)c2[nH]c(-c3ccc(S(=O)(=O)O)cc3)nc2n(C)c1=O | 31.8% (active)
CC(C)(C)NCC(O)c1ccc(O)c(CO)c1 (stereo unspecified) | 17.3% (active)
CCCn1c(=O)c2[nH]c(-c3ccc(S(=O)(=O)O)cc3)nc2n(CCC)c1=O | 20.3% (active)
NC(N)=NCCC[C@H](N)C(=O)O | -5.3% (inactive)
NCCCCC(=O)O | 19.4% (active)
COc1ccccc1N1CCN(CC(O)COc2cccc3ccccc23)CC1 (stereo unspecified) | 11.9% (active)
CN1C(C(=O)Nc2ccccn2)=C(O)c2ccccc2S1(=O)=O | 35.6% (active)
CC(C)(C)c1ccc(C(=O)CCCN2CCC(OC(c3ccccc3)c3ccccc3)CC2)cc1 | 8.3% (active)
NC(N)=NC(N)=Nc1ccccc1 | 6% (active)
CC[C@@H](C)[C@H]1O[C@]2(CC[C@@H]1C)C[C@@H]1C[C@@H](C/C=C(\C)[C@@H](O[C@H]3C[C@H](OC)[C@@H](O[C@H]4C[C@H](OC)[C@@H](O)[C@H](C)O4)[C@H](C)O3)[C@@H](C)/C=C/C=C3\CO[C@@H]4[C@H](O)C(C)=C[C@@H](C(=O)O1)[C@]34O)O2 | 10.8% (active)
COc1ccc(CCN(C)CCCC(C#N)(c2cc(OC)c(OC)c(OC)c2)C(C)C)cc1OC (stereo unspecified) | 17% (active)
CCOC(=O)N1CCC(=C2c3ccc(Cl)cc3CCc3cccnc32)CC1 | 13.2% (active)
O=C1Cc2c([nH]c3ccc(Br)cc23)-c2ccccc2N1 | 1.7% (active)
CC(C)NC[C@H](O)c1ccc(O)c(O)c1 | 38.5% (active)
N#C/C(=C\c1ccc(-c2cc(Cl)ccc2Cl)o1)C(=O)Nc1cccc2ncccc12 | 6.8% (active)
CN1CCN(C2=Nc3ccccc3Oc3ccc(Cl)cc32)CC1 | -12.8% (inactive)
CCCc1c(OCCCOc2ccc(OCC(=O)O)cc2)ccc(C(C)=O)c1O | 17.6% (active)
CCN(CC)CC#CCOC(=O)C(O)(c1ccccc1)C1CCCCC1 (stereo unspecified) | 8.3% (active)
CCN(CC)CCCC(C)Nc1ccnc2cc(Cl)ccc12 (stereo unspecified) | 4.6% (active)
O=C1c2c(O)cc(O)cc2OC(c2ccc(O)c(O)c2)C1O (stereo unspecified) | 65.2% (active)

Structure (SMILES) | inhibition
NS(=O)(=O)C#Cc1ccccc1 | 7% (active)
CC(=O)/C=C1\C(=O)N(C)c2ccccc21 | 4.3% (active)
O=C1NC(=O)/C(=C/c2ccc3c(c2)OC(F)(F)O3)S1 | 21.2% (active)
CCc1cccc2c3c([nH]c12)C(CC)(CC(=O)O)OCC3 (stereo unspecified) | -6% (inactive)
CC(C(=O)O)c1cccc(C(=O)c2ccccc2)c1 (stereo unspecified) | 8.2% (active)
CC(C)CC(NP(=O)(O)O[C@@H]1O[C@@H](C)[C@H](O)[C@@H](O)[C@H]1O)C(=O)NC(Cc1c[nH]c2ccccc12)C(=O)O (stereo partly specified) | 59.4% (active)
NCCCCN | 14.6% (active)
NC(=O)c1ccccc1 | -9.9% (inactive)
CCc1cccc(N(C)C(N)=Nc2cccc3ccccc23)c1 | -10.9% (inactive)
CC[C@H](NC(=O)c1c(C)c(-c2ccccc2)nc2ccccc12)c1ccccc1 | 9.3% (active)
N=C(N)N1CCc2ccccc2C1 | 18.5% (active)
CC(C)(C)c1ccc(/C=C/C(=O)Nc2ccc3c(c2)OCCO3)cc1 | 17.7% (active)
Brc1c(NC2=NCCN2)ccc2nccnc12 | 21.8% (active)
O=C1/C(=C/c2ccsc2)CC/C1=C\c1cccs1 | 17.5% (active)
CN1CCc2cc(Cl)c(O)cc2[C@@H](c2ccccc2)C1 | 35.8% (active)
CN1CCC2(CCN3CCc4c(oc5ccccc45)C3C2)N(C)C1=O (stereo unspecified) | 4.5% (active)
NCCC1CCCC(CCN)N1 (stereo unspecified) | 6.6% (active)
N=c1nc(N2CCCCC2)cc(N)n1O | 1.6% (active)
CC1=C(/C=C/C(C)=C/C=C/C(C)=C/C(=O)Nc2ccc(O)cc2)C(C)(C)CCC1 | 29.7% (active)
CCCCC1C(=O)N(c2ccccc2)N(c2ccccc2)C1=O | 11.8% (active)
CC(C)(C)c1ccc(S(=O)(=O)/C=C/C#N)cc1 | 3.4% (active)
CCCNC(C)C(=O)Nc1ccccc1C (stereo unspecified) | 3.1% (active)

Structure (SMILES) | inhibition
Clc1ccc2nsnc2c1NC1=NCCN1 | -10.4% (inactive)
NC1(C(=O)O)CC1 | 0.9% (active)
NC/C=C\C(=O)O | 7.5% (active)
O=C1O/C(=C/Br)CCC1c1cccc2ccccc12 (stereo unspecified) | -10.8% (inactive)
OC[C@H]1O[C@@H](n2cnc3cncnc32)[C@H](O)[C@@H]1O | 17% (active)
Nc1ccc(S(=O)(=O)Nc2ccnn2-c2ccccc2)cc1 | 27.9% (active)
COc1cc2nc(N(C)CCCNC(=O)C3CCCO3)nc(N)c2cc1OC (stereo unspecified) | 0.2% (active)
C[C@]12CC[C@@H]3c4ccc(O)cc4CC[C@H]3[C@@H]1CC[C@@H]2O | 24.6% (active)
O=c1[nH]c2cc([N+](=O)[O-])c([N+](=O)[O-])cc2[nH]c1=O | 87% (active)
Oc1ccc(-c2nc(-c3ccc(F)cc3)c(-c3ccncc3)[nH]2)cc1 | 97% (active)
O=C(c1ccc(OCCCc2cnc[nH]2)cc1)C1CC1 | 8% (active)
Cc1cc2c(cc1Cl)N(C(=O)Nc1ccnc3ccccc13)CC2 | 52.9% (active)
O=c1c(-c2ccc(O)cc2)coc2cc(O)ccc12 | 32.4% (active)
N[C@H](C(=O)O)c1cc(O)cc(O)c1 | 5.6% (active)
CN(C)CCN(Cc1cccs1)c1ccccn1 | 4.7% (active)
COc1cccc(-c2cc(=O)c3ccccc3o2)c1N | 7.6% (active)
CC1=C(CC(=O)O)c2cc(F)ccc2/C1=C\c1ccc(S(C)=O)cc1 (stereo unspecified) | 14.1% (active)
CC(C)(Sc1ccc(CCN(CCCCC2CCCCC2)C(=O)NC2CCCCC2)cc1)C(=O)O | 3% (active)
COc1ccccc1N1CCN(CCCCNC(=O)c2ccc3ccccc3c2)CC1 | 36.1% (active)
CCCn1c(=O)c2[nH]c(-c3ccc(OCC(=O)NCCN)cc3)nc2n(CCC)c1=O | -3.6% (inactive)
CN(C)C(N)=NCCC[C@H](N)C(=O)O | -1.4% (inactive)
CCCCCCCCCCC/C=C\C(C)(C)/C=C\CCCC(=O)O | 25.2% (active)

Structure (SMILES) | inhibition
c1ccc2c(c1)CCC[C@H]2Nc1nc2ccccc2[nH]1 | 61.9% (active)
O=Nc1ccc2oc(=O)ccc2c1 | 85% (active)
CCCCCCCCCC[Si](C)(C)CCC(=O)NC(Cc1ccc(C)cc1)c1ccccc1 (stereo unspecified) | 19.6% (active)
C=C(C)C1CC=C(C(=O)O)CC1 (stereo unspecified) | -10.6% (inactive)
O=C(O)C1=CCCN(CCON=C(c2ccccc2)c2ccccc2)C1 | -7.5% (inactive)
CC(N)(Cc1ccc(O)c(O)c1)C(=O)O (stereo unspecified) | 31.2% (active)
CC1=C(C(=O)O)N2C(=O)[C@@H](NC(=O)C(N)C3=CCC=CC3)[C@H]2SC1 (stereo partly specified) | 20.2% (active)
CCN1CCCC1CNC(=O)c1cc(S(=O)(=O)CC)c(N)cc1OC (stereo unspecified) | 3.7% (active)
Cn1cc(C2=C(c3ccc(Cl)cc3Cl)C(=O)NC2=O)c2ccccc21 | 25.7% (active)
CC(C)(C)NCC(O)COc1nsnc1N1CCOCC1 (stereo unspecified) | 3.8% (active)
c1ccc(C(NCc2cccnc2)(c2ccccc2)c2ccccc2)cc1 | 2.5% (active)
COCCc1ccc(OCC(O)CNC(C)C)cc1 (stereo unspecified) | -17.5% (inactive)
Cc1cn[nH]c1 | -6.5% (inactive)
O=C(Nc1ccncc1)c1cc([N+](=O)[O-])ccc1Cl | 41.9% (active)
NC[C@H](O)c1ccc(O)c(O)c1 | 55.1% (active)
CN(C)CCC(c1ccc(Br)cc1)c1ccccn1 (stereo unspecified) | -10.9% (inactive)
CCCCC[C@H](CC(=O)NO)C(=O)N[C@H](C(=O)N1CCC[C@H]1CO)C(C)C | -27.8% (inactive)
NC[C@@H]1O[C@H](C23CC4CC(CC(C4)C2)C3)Cc2c1ccc(O)c2O | 54% (active)
CN1Cc2c(N)cccc2C(c2ccccc2)C1 (stereo unspecified) | -2.6% (inactive)
Oc1ccc(Cn2cc[nH]c2=S)cc1 | 22.2% (active)
Nc1ncnc2n[nH]c(Nc3ccc(F)cc3)c12 | 81.8% (active)
CC(C)c1ccc2c(c1)c(SC(C)(C)C)c(CC(C)(C)C(=O)O)n2Cc1ccc(Cl)cc1 | 0.2% (active)

Structure (SMILES) | inhibition
NCC(O)C1CCCCCCC1 (stereo unspecified) | 18.4% (active)
C[C@](N)(Cc1ccc(O)c(O)c1)C(=O)O | 36.6% (active)
O=C1C(SCCO)=C(SCCO)C(=O)c2ccccc21 | 66.7% (active)
COc1ccccc1N1CCN(CCN(C(=O)c2ccc(I)cc2)c2ccccn2)CC1 | 28.5% (active)
C[C@]12CC[C@@H]3c4ccc(O)cc4C[C@@H](CCCCCCCCCS(=O)CCCC(F)(F)C(F)(F)F)[C@H]3[C@@H]1CC[C@@H]2O (stereo partly specified) | 22.3% (active)
N#CC(C#N)=C(N)/C(C#N)=C/c1ccc(O)cc1 | 85.4% (active)
CC(C)N(CCC(=O)c1ccc2ccccc2c1)Cc1ccccc1 | 5.9% (active)
CC(=O)N[C@@H](Cc1c[nH]c2ccccc12)C(=O)OCc1cc(C(F)(F)F)cc(C(F)(F)F)c1 | 4.9% (active)
CC(C)C(=O)Nc1ccc([N+](=O)[O-])c(C(F)(F)F)c1 | 4.7% (active)
CC(=O)N[C@H](C(=O)O)C(C)(C)SN=O | 10.5% (active)
CN1CC(O)C(O)C(O)C1CO (stereo unspecified) | 11.1% (active)
CN=c1nc(-c2ccccc2)n(-c2ccccc2)s1 | 25.4% (active)
NC(=Nc1ccccc1)NC(=O)c1nc(Cl)c(N)nc1N | 13.3% (active)
CN(C)CCCN1c2ccccc2Sc2ccc(Cl)cc21 | 98.2% (active)
CN(C)CCOC(=O)COc1ccc(Cl)cc1 | 2.2% (active)
C[C@]12CCC(=O)C=C1CC[C@@H]1[C@@H]2CC[C@@]2(C)[C@H]1CC[C@]2(O)C(=O)CO | -11% (inactive)
COc1ccccc1CNCCCCCCNCCCCCCCCNCCCCCCCNc1ccccc1OC | 0.8% (active)
Clc1ccc(Cn2c(CN3CCCC3)nc3ccccc32)cc1 | -2.3% (inactive)
